Test results published in PMC4336329 (PLoS ONE, 2015).
The whole screen tested about 310,000 compounds, of which about 14,000 (4.5%) showed an effect of 50% or more. The effect is printed as a negative number. Shown is part of a subset that was picked to be rich in strong results.

target: human ether-à-go-go-related gene (hERG) potassium channel (human, UniProt Q12809); assay: primary screen, population patch clamp on CHO cells stably expressing hERG; higher = less effect of the substance
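Further: peak tail current of the secondary pulse compared with the same well before compound.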

Chain of human ether-à-go-go-related gene (hERG) potassium channel (Q12809 whole entry, looked up): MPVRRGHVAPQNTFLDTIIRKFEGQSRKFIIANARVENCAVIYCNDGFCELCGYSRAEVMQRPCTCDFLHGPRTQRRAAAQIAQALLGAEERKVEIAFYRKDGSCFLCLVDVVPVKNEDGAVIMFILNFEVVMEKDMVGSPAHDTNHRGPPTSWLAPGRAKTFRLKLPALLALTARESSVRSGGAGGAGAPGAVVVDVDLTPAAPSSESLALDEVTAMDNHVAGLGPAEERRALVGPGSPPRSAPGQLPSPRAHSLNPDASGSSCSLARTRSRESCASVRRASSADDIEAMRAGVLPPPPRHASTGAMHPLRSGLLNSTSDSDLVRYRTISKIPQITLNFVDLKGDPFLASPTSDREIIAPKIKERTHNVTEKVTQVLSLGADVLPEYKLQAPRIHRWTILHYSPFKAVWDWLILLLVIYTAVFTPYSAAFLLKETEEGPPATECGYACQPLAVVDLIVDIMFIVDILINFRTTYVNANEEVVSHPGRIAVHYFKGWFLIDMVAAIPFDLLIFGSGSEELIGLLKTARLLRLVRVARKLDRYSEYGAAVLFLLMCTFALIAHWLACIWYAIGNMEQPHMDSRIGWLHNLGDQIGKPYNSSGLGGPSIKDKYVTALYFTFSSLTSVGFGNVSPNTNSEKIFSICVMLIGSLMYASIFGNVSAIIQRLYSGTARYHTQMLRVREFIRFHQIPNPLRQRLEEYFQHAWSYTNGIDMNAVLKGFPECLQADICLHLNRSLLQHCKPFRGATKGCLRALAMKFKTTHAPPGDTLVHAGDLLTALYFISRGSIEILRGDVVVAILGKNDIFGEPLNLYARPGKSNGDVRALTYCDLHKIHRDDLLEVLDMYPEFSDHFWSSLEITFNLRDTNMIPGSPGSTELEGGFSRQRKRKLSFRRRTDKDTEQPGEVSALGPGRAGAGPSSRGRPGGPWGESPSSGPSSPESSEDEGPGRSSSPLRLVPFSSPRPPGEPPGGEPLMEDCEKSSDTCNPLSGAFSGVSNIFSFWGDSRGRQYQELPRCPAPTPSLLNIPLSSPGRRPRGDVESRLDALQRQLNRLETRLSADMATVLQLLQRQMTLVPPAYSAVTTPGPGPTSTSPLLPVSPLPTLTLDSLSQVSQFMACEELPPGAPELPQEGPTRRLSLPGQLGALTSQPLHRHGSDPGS

SMILES	hERG current change (%, negative = inhibition) at 10uM [%]
OCCN(Cc1ccccc1)Cc1ccc(C(F)(F)F)cc1	-3.33
CCc1ccc2c(c1)C1(SC(NC(C)=O)=NN1C(C)=O)C(=O)N2CC (centres unmarked)	-0.0665
CCN1CCN(CCOCCOc2ccccc2)CC1.O=C(O)C(=O)O	10.8
O=C1N(CC(=O)N2CCc3ccccc32)CCN1Cc1ccc(Cl)cc1	-11.8
Cc1ccccc1NC(=S)NCC(c1cccnc1)N1CCOCC1 (centres unmarked)	-4.07
Cc1nonc1OCC(C)(COc1nonc1C)NC(=O)c1ccc(Cl)cc1	-61.1
CC(=O)c1c(C)[nH]c(C(=O)Nc2ccc(Cl)cc2)c1C	-9.14
CN1CCN(c2nc3c(c(=O)n(C)c(=O)n3C)n2Cc2ccc(Cl)cc2)CC1	-39.5
COc1cc(Cl)c(C)cc1NC(=O)CSc1ccccc1	5.58
COc1ccccc1C(=O)Nc1cccc2nc(C)ccc12	8
Cc1ccccc1S(=O)(=O)Cc1ccc(C(=O)NCCCN2CCC(C)CC2)o1	-36.2
Cc1ccc(-c2csc(NC(=O)c3ccc4c(=O)n5c(nc4c3)CCCCC5)n2)cc1	-6.65
COc1ccc(/C=C/C(=O)NCCCc2ccccc2)cc1	-46.8
COC(=O)c1cc(S(=O)(=O)NCCc2ccc(C)cc2)c[nH]1	-9.92
CCC(=NCCCN1CCOCC1)c1c(O)n(-c2ccccc2C)c(=O)[nH]c1=O	8.28
Cc1ccc(-c2nc(NCc3ccco3)c3ccccc3n2)cc1	4.65
CC(Sc1nnc(COc2ccc(Cl)cc2)n1Cc1ccccc1)C(=O)O (centres unmarked)	3.06
COc1ccccc1C(=O)N(Cc1ccccc1)c1ccc(C)cc1	-2.96
Cn1nccc1C(=O)N1CCc2c([nH]c3ccccc23)C1c1ccc(F)cc1 (centres unmarked)	-19.4
Cc1cccn2c(=O)c3cc(C(=O)NCCCn4ccnc4)n(C)c3nc12	-11

SMILES	hERG current change (%, negative = inhibition) at 10uM [%]
CCCn1c(NCc2cc(OC)ccc2OC)nc2ccccc21	-51.3
Cc1nn(Cc2ccc(Cl)cc2)c(C)c1NC(=O)c1ccc([N+](=O)[O-])cc1	-72.6
Cn1c(=O)c2c(ncn2CC(COCc2ccccc2Cl)OCc2ccccc2Cl)n(C)c1=O (centres unmarked)	-33.6
CCc1nc(NCCCCCO)c2nnn(Cc3ccccc3F)c2n1	-28.8
O=C1COc2ccc(C(=O)COC(=O)CNC(=O)C3CCCCC3)cc2N1	-7.17
Cc1ccc(-c2nnc(N3CCN(C(=O)COc4cccc(C)c4)CC3)c3ccccc23)cc1	-54.6
O=C(NCc1ccccc1CN1CCCC1)c1ccc(OCc2cscn2)cc1	-30
NC(=O)/C(=C/c1ccco1)NC(=O)/C=C/c1ccccc1	-5.56
O=C(CNC(=S)N(CCCN1CCOCC1)Cc1cccs1)NCCN1CCOCC1	9.17
COc1ccc(OC)c(CNC(=O)CCn2c(=O)c3cccn3c3ccc(F)cc32)c1	-62.2
CCN1CCN(C2=C(NS(=O)(=O)c3ccc(C)cc3)C(=O)c3ccccc3C2=O)CC1	-57.1
CCCCCc1c(O)nc(SCCN(CC)CC)[nH]c1=O.Cl	9.87
O/N=C/c1ccc(OCc2ccccc2F)c(Cl)c1	2.95
Cc1ccccc1-c1nc(CN2CCC(C(=O)NCCCN3CCCC3)CC2)c(C)o1	14.4
CN1CCc2c(sc(NC(=O)c3ccc(S(=O)(=O)N4CCCCCC4)cc3)c2C(N)=O)C1	5.51
Cc1nc2c(cnn2-c2ccccc2)c(=O)n1/N=C/c1ccccc1	11.9
COc1ccc(C2N(C(=O)CN3CCCC3)CCCN2S(=O)(=O)c2ccccc2)cc1 (centres unmarked)	-15.8
Cc1cc(=O)oc2cc(NC(=O)c3ccccc3OC(F)F)ccc12	26.9
O=C(OC1CCCCC1=O)c1ccc(S(=O)(=O)Nc2ccccc2)cc1 (centres unmarked)	0.644
Cc1oc(-c2ccc(Cl)cc2)nc1CS(=O)CC(=O)NCCCN1CC(C)CC(C)C1 (centres unmarked)	-65.5

SMILES	hERG current change (%, negative = inhibition) at 10uM [%]
CCN(CC)S(=O)(=O)c1cc(C(=O)Nc2cc(Cl)ccc2N2CCN(C)CC2)ccc1Cl	-53.5
Cc1ccc(OCC(=O)N2CCN(c3nnc(-c4ccc(C)cc4)c4ccccc34)CC2)cc1	-49.3
COC(=O)c1c(N)n(Cc2ccc(OC)cc2)c2nc3ccccc3nc12	-34.1
CCOC(=O)N1CCN(C(=O)CSCC(=O)Nc2nc(-c3ccc(-c4ccccc4)cc3)cs2)CC1	-11.9
COc1ccc(Nc2c3c(nc4ccc(C)cc24)CCC3)cc1.Cl	-78.3
CN(C)CCn1c2c(c(SCC(=O)Nc3ccccc3C(F)(F)F)nc1=O)CCCC2	-18.4
COCCn1c(SCC(=O)N2CCCCC2)nc2c(c1=O)SC(C)C2 (centres unmarked)	9.29
O=C(NCCN1CCOCC1)c1ccc2c(c1)N(Cc1ccc(F)cc1)C(=O)CS2	0.414
Cc1cccc(-c2cc3nc(C)c(C)c(NCCCn4ccnc4)n3n2)c1	-68.9
O=C(c1cc(-c2ccncc2)nc2ccc(Br)cc12)N1CCN(c2ccccn2)CC1	-37.2
Cc1ccc(C)c(NC(=O)C(NCC(C)(C)N2CCOCC2)c2ccccc2)c1 (centres unmarked)	-62.6
CCN(CC)S(=O)(=O)c1ccc(NCCCn2ccnc2)c([N+](=O)[O-])c1	-57.2
CC1(C)CC(=O)C(C=NCCN2CCN(C(=O)c3ccc(Br)cc3)CC2)=C(O)C1	-48.2
CCCn1c(=O)c2c(nc3n2CC(C)CN3Cc2ccccc2)n(C)c1=O (centres unmarked)	-39.4
CCc1cc(=O)oc2c(C)c(OCC(=O)NCCCN3CCOCC3)ccc12	-31.8
COc1cccc(-c2cccc(NC(=O)C3CCN(Cc4ccon4)CC3)c2)c1	-27.8
O=C(Nn1c(-c2ccc(Br)cc2)nc2ccccc2c1=O)c1ccncc1	20.2
CC(C)c1csc(CN2CCN(CCc3ccccc3)C(CCO)C2)n1 (centres unmarked)	-76
COc1ccc(Cn2nnnc2C(c2cc3cc(C)ccc3[nH]c2=O)N2CCN(C)CC2)cc1 (centres unmarked)	-24.4
